Experimental findings from PubChem BioAssay (Tox21) are described below.

A short description of test [1]: A CellTox Green Cytotoxicity Assay to monitor cytotoxicity in HEK293 cells - 40 hour (AID 1224871). Further: nearly all actives have a fitted effect of over 45% in size. Summed up: (§1)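 Tox21 screen in HEK293: membrane-impermeant cyanine dye fluoresces on binding dead-cell DNA; compound pinned 5 h post-seeding, plates held at 37 C, signal read repeatedly through 40 h.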
Test [2] can be described thus: qHTS RealTime-Glo MT Cell Viability Assay in HEK293 cells - 16 hour (AID 1224872). Further: nearly all actives have a fitted effect of over 50% in size. Further: potency means the concentration at half of the fitted maximal effect. The gist of the method:
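Viability tracked continuously by luminescence as live cells reduce a prosubstrate for NanoLuc; HEK293 cells preincubated 5 h, compound-treated at 37 C, and read at 0, 8, 16, 24, 32 and 40 h.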
(qHTS replaces the single test concentration by a dilution series.)

A short description of test [3]: qHTS RealTime-Glo MT Cell Viability Assay in HepG2 cells - 8 hour (AID 1224873). Further: nearly all actives have a fitted effect of over 55% in size. The gist of the method: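 Real-time viability: cells seeded at 600 per well together with NanoLuc and cell-permeant prosubstrate, compounds added after 5 h incubation. Luminescence tracked at 0, 8, 16, 24, 32 and 40 h of exposure.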
A short description of test [4]: qHTS RealTime-Glo MT Cell Viability Assay in HEK293 cells - 40 hour (AID 1224874). Further: nearly all actives have a fitted effect of over 50% in size. Further: potency means the concentration at half of the fitted maximal effect. The conditions noted are these: RealTime-Glo luminescence; max response: stronger effect = lower value. Summed up:
(§2)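 HEK293 + NanoLuc + prosubstrate, 600 cells/well; 5 h, 37 C/5% CO2; compound 23 nL in DMSO by pintool; 37 C; luminescence read at 0, 8, 16, 24, 32 and 40 h time points.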

Test [5] can be described thus: A CellTox Green Cytotoxicity Assay to monitor cytotoxicity in HEK293 cells - 24 hour (AID 1224875). Further: series mostly up to about 77 µM; nearly all actives have a fitted effect of over 45% in size. Summed up:
as §1

Test [6] can be described thus: A CellTox Green Cytotoxicity Assay to monitor cytotoxicity in HepG2 cells - 16 hour (AID 1224876). Further: nearly all actives have a fitted effect of over 45% in size. Summed up:
(§3)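 Measurements at 0, 8, 16, 24, 32 and 40 h of treatment captured CellTox Green fluorescence in HepG2 cells that had been co-plated with reagent and preincubated 5 h at 37 C/5% CO2.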

Test [7] can be described thus: qHTS RealTime-Glo MT Cell Viability Assay in HepG2 cells - 32 hour (AID 1224877). Further: nearly all actives have a fitted effect of over 55% in size. Summed up:
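Viability was tracked continuously by NanoLuc luminescence from prosubstrate reduced by living HepG2 cells, at successive time points over 40 h of compound exposure. Cells with reagent were preincubated 5 h at 37 °C before compound addition.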

A short description of test [8]: A CellTox Green Cytotoxicity Assay to monitor cytotoxicity in HepG2 cells - 24 hour (AID 1224878). Further: nearly all actives have a fitted effect of over 45% in size. The gist of the method: as §3
A short description of test [9]: A CellTox Green Cytotoxicity Assay to monitor cytotoxicity in HepG2 cells - 40 hour (AID 1224879). Further: nearly all actives have a fitted effect of over 40% in size. Summed up:
as §3

Test [10] can be described thus: qHTS RealTime-Glo MT Cell Viability Assay in HEK293 cells - 0 hour (AID 1224880). The gist of the method:
as §2

Inconclusive results are not listed. Values without a mark were called inactive. Activity calls are given as the source filed them. The call rests on the fitted dose curve; in most records, active means well fitted curve in the direction sought with a large enough effect in the repeat runs; inconclusive means weak or mixed curves; inactive means no such curve, though single readings can be large; an effect the other way counts as inactive or inconclusive.
On the % scale 0 is the no-effect control and ±100 the full control effect.

Take `CC(C)c1cc2c(cc1S(=O)(=O)O)[C@@]1(C)CCC[C@@](C)(C(=O)O)[C@@H]1CC2`: the Potency entry in test [1], in test [2], in test [3], in [5], in test [6] and in [7] was “inactive” throughout. In addition, the Potency entry in test [8] and in test [9] was “inactive” in each case. In test [4], the max response is 1.39%.

As for `Cc1ccc(Cl)cc1Cl`, the Potency entry in test [1], in [2], in test [3], in test [5], in [6] and in test [7] was “inactive” throughout. In addition, the Potency result in test [8] and in test [9] was “inactive” throughout. The max response in test [4] was 13.6%.

In the case of `O=S(O)CO`, the Potency result in test [1], in [2], in test [3], in [5], in test [6] and in test [7] was “inactive” in each case. Besides, the Potency entry in test [8] and in [9] was “inactive” in each case. Further, in [4], the max response is 10.1%.

With `C1OCOCO1`, the Potency result in test [1], in test [2], in test [3], in test [5], in test [6] and in [7] was “inactive” in each case. Moreover, the Potency entry in [8], in test [9] and in test [10] was “inactive” each time. In test [4], the max response is 2.99%.

For `Nc1c[n+](N2CCOCC2)no1`, the Potency result in test [1], in [2], in test [3], in test [5], in test [6] and in test [7] was “inactive” in each case. Besides, the Potency result in test [8], in test [9] and in [10] was “inactive” in each case. Besides, the max response in test [4] is 0.673%.

As for `CC(C)=CCCC(C)CC(=O)O` (stereo unspecified), the Potency result in test [1], in [2], in [3], in [5], in test [6] and in test [7] was “inactive” in each case. Further, the Potency entry in test [8], in test [9] and in [10] was “inactive” throughout. The max response in [4] is 2.41%.

For `C=CCOCC(CC)(CO)COCC=C`, the Potency entry in [1], in test [2], in test [3], in [5], in [6] and in test [7] was “inactive” in each case. Also, the Potency result in test [8], in test [9] and in test [10] was “inactive” throughout. Also, the max response in test [4] is 5.04%.

For the compound `CC(=O)Nc1c(I)cc(I)c(C(=O)O)c1I`, the Potency entry in test [1], in test [2], in test [3], in test [5], in test [6] and in test [7] was “inactive” each time. Also, the Potency result in test [8] and in test [9] was “inactive” in each case. In addition, the max response in [4] was 7.77%.

On to `OCCCC1CCCCC1`, for which the Potency entry in [1], in [2], in [3], in test [5], in test [6] and in test [7] was “inactive” in each case. Besides, the Potency entry in [8], in [9] and in test [10] was “inactive” each time. For the same compound, the max response in [4] is 11.3%.

Take `O=C[C@H](O)[C@@H](O)[C@H](O)[C@H](O)CO`: the Potency result in test [1], in [2], in test [3], in [5], in [6] and in test [7] was “inactive” in each case. In addition, the Potency entry in [8] and in [9] was “inactive” throughout. The max response in [4] is 17.2%.

Turning to `Nc1ccccc1S(=O)(=O)O`, the Potency result in [1], in test [2], in [3], in [5], in test [6] and in test [7] was “inactive” each time. For the same compound, the Potency entry in test [8] and in test [9] was “inactive” throughout. In [4], the max response was 0.0936%.

As for `CCCN(CCC)CCc1cccc2c1CC(=O)N2`, the Potency result in test [1], in test [2], in test [3], in [5], in test [6] and in test [7] was “inactive” in each case. The Potency entry in test [8] and in test [9] was “inactive” each time. The max response in [4] was 5.11%.

Turning to `NS(=O)(=O)c1cc(C(=O)O)cc(N2CCCC2)c1Oc1ccccc1`, the Potency entry in test [1], in [2], in [3], in test [5], in test [6] and in test [7] was “inactive” each time. In addition, the Potency result in test [8] and in [9] was “inactive” each time. Moreover, in test [4], the max response is -15.6%.

For the compound `O=c1cc(CO)occ1O`, the Potency entry in test [1], in test [2], in test [3], in test [5], in test [6] and in test [7] was “inactive” throughout. Moreover, the Potency result in test [8], in [9] and in test [10] was “inactive” in each case. For the same compound, the max response in test [4] was 3.18%.

Regarding `CC(C(=O)O)c1ccc(CC2CCCC2=O)cc1` (stereo unspecified), the Potency entry in [1], in test [2], in test [3], in test [5], in test [6] and in test [7] was “inactive” in each case. For the same compound, the Potency entry in test [8], in test [9] and in test [10] was “inactive” in each case. The max response in test [4] is -1.24%.

As to `CC/C=C\CCOC(C)=O`, the Potency entry in test [1], in [2], in test [3], in [5], in [6] and in test [7] was “inactive” in each case. The Potency entry in [8] and in [9] was “inactive” each time. For the same compound, in test [4], the max response is -1.39%.

Regarding `C[C@H](NC(CCc1ccccc1)C(=O)O)C(=O)N1CCC[C@H]1C(=O)O` (stereo partly specified), the Potency result in [1], in test [2], in [3], in test [5], in test [6] and in test [7] was “inactive” throughout. Moreover, the Potency result in [8] and in test [9] was “inactive” in each case. Moreover, the max response in test [4] was -70.9%.

Consider `NS(=O)(=O)c1cc(C(=O)NN2C[C@H]3[C@H]4CCC(C4)[C@H]3C2)ccc1Cl`, for which the Potency result in test [1], in test [2], in test [3], in test [5], in [6] and in test [7] was “inactive” in each case. The Potency entry in [8] and in test [9] was “inactive” throughout. Further, in test [4], the max response is -21.1%.

On to `Oc1ccc(C2CNCCc3c2cc(O)c(O)c3Cl)cc1` (stereo unspecified), for which the Potency result in test [1], in test [2], in [3], in test [5], in [6] and in test [7] was “inactive” in each case. Further, the Potency result in test [8], in [9] and in [10] was “inactive” in each case. Further, the max response in test [4] was -10.9%.

Regarding `CCOC(=O)C(=O)OCC`, the Potency result in test [1], in test [2], in test [3], in [5], in test [6] and in test [7] was “inactive” in each case. The Potency result in [8], in test [9] and in test [10] was “inactive” in each case. Moreover, the max response in test [4] was 6.27%.

As to `COc1ccccc1OCC(O)CN1CCN(CC(=O)Nc2c(C)cccc2C)CC1` (stereo unspecified), the Potency result in test [1], in test [2], in test [3], in test [5], in test [6] and in test [7] was “inactive” in each case. Also, the Potency entry in test [8], in [9] and in test [10] was “inactive” each time. In [4], the max response was -12.4%.

`CCOC(=O)CCC(C)=O`: the Potency entry in test [1], in [2], in test [3], in test [5], in test [6] and in test [7] was “inactive” throughout. For the same compound, the Potency entry in test [8], in test [9] and in test [10] was “inactive” each time. Moreover, the max response in [4] is -9.25%.

For the compound `O=C(CCCN1CCC(O)(c2cccc(C(F)(F)F)c2)CC1)c1ccc(F)cc1`, the Potency result in [1], in test [3], in test [5], in test [6] and in test [7] was “inactive” each time. The values for the Potency in test [2] and in test [4] were 19 µM (active) and 21.3 µM (active), respectively.
